The values below come from PubChem BioAssay (NCATS).

Results filed as inconclusive are left out. Entries that show only a call come without a potency. The source made the active and inactive calls. The call rests on the fitted dose curve; in most records, active means well fitted curve in the direction sought with a large enough effect; inconclusive means small, poorly fitted or top-dose-only effect, or another doubt; inactive means no such curve, though single readings can be large; an effect the other way counts as inactive or inconclusive.
Potency means the concentration at half of the fitted maximal effect.

One assay in a line: Quantitative highthroughput screen to assess conditional lethalithy of NOMO1 cells grown in RPMI1640 with dialyzed fetal bovine serum (RPMI+ds) (AID 1963877). Further: nearly all actives have a fitted effect of over 30% in size. The following applies: NOMO1 in RPMI+dialyzed FBS viability, ATP luminescence, 48 h; series mostly up to 45.8 µM. In outline: (§1)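 Each medium arm—HPLM with 10% dialyzed FBS, or RPMI1640 with 5 mM glucose and 10% untreated or dialyzed FBS—was screened against an 11-point, 3-fold compound titration for 48 h at 37 °C, with CellTiter-Glo luminescence as endpoint.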
In the case of `Cc1c(N)nc([C@H](CC(N)=O)NC[C@@H](N)C(N)=O)nc1C(=O)N[C@H](C(=O)N[C@@H](C)[C@H](O)[C@@H](C)C(=O)N[C@@H](C(=O)NCCc1nc(-c2nc(C(=O)NCCC[S+](C)C)cs2)cs1)[C@@H](C)O)C(O[C@H]1O[C@H](CO)[C@H](O)[C@@H](O)[C@@H]1O[C@H]1O[C@H](CO)[C@@H](O)[C@H](OC(N)=O)[C@H]1O)c1cnc[nH]1` (stereo not given in full), the Potency is 2640 nM (active).

In the case of `C=CCON=C(C[C@H]1O[C@@H]2O[C@]3(C)CC[C@@H]4[C@H](C)CC[C@@H]([C@H]1C)[C@@]24OO3)[C@H]1O[C@@H]2O[C@]3(C)CC[C@H]4[C@H](C)CC[C@@H]([C@@H]1C)[C@@]24OO3`, the Potency was 743 nM (active).

On to `COC1=CC(C)=C[C@@H](C)[C@@H](O)[C@@H](C)CC(C)=CC=C[C@H](OC)[C@H]([C@@H](C)[C@@H](O)[C@H](C)[C@@]2(O)C[C@@H](O)[C@H](C)[C@@H](C(C)C)O2)OC1=O`, for which the Potency is 74.3 nM (active).

As to `C[C@@H]1CC[C@@]2(OC1)O[C@H]1C[C@H]3[C@@H]4CC=C5C[C@@H](O[C@@H]6O[C@H](CO)[C@@H](O[C@@H]7O[C@@H](C)[C@H](O)[C@@H](O)[C@@H]7O)[C@H](O)[C@@H]6O[C@@H]6O[C@@H](C)[C@H](O)[C@@H](O)[C@@H]6O)CC[C@]5(C)[C@@H]4CC[C@]3(C)[C@@H]1[C@H]2C`, the Potency was 23500 nM (active).

Take `Cc1nc(-c2ccc(-c3ccc(C(=O)N4CCc5cc6c(cc54)C4(CCN(C)CC4)CO6)cc3)c(C)c2)no1`: the Potency entry is “inactive”.

Consider `C[C@@]12OC(=O)[C@]1([C@@H](O)[C@@H]1C=CCCC1)NC(=O)[C@H]2CCCl`, for which the Potency was 209 nM (active).

For the compound `CN(C)CCN(C)CCc1ccc(Cl)c(Cl)c1`, the Potency entry is “inactive”.

For `C[C@]12CCC(=O)C(O)=C1CC[C@@H]1[C@H]3CCC(=O)[C@@]3(C)CC[C@@H]12`, the Potency result was “inactive”.

For `CCN1C[C@]2(OC(=O)c3ccccc3NC(C)=O)CC[C@H](OC)[C@@]34[C@H]5CC6[C@@H](OC)C[C@](O)(C(C[C@@H]23)[C@@H]14)[C@@]5(O)[C@@H]6OC`, the Potency result is “inactive”.

Another assay is described as follows: Quantitative highthroughput screen to assess conditional lethalithy of NOMO1 cells grown in Human Plasma-Like Medium with dialyzed fetal bovine serum (HPLM+ds) (AID 1963878). Further: nearly all actives have a fitted effect of over 35% in size. The settings on record: NOMO1 AML cells in HPLM+ds, CellTiter-Glo viability, 48 h; series mostly up to 45.8 µM. Summed up: as §1
(Cellular ATP, detected with luciferase, serves as a proxy for viable cell number.)
On to `Cc1c(N)nc([C@H](CC(N)=O)NC[C@@H](N)C(N)=O)nc1C(=O)N[C@H](C(=O)N[C@@H](C)[C@H](O)[C@@H](C)C(=O)N[C@@H](C(=O)NCCc1nc(-c2nc(C(=O)NCCC[S+](C)C)cs2)cs1)[C@@H](C)O)C(O[C@H]1O[C@H](CO)[C@H](O)[C@@H](O)[C@@H]1O[C@H]1O[C@H](CO)[C@@H](O)[C@H](OC(N)=O)[C@H]1O)c1cnc[nH]1` (stereo not given in full), for which the Potency is 935 nM (active).

With `CC(=CCCC1=CCC(C2=CC(=O)OC2O)OC1O)CCC1=C(C)CCCC1(C)C` (stereo not given), the Potency result is “inactive”.

As for `CC(C)(C)[C@]1(O)C[C@@H]2OC(=O)C[C@@]23C(=O)O[C@@H]2OC(=O)[C@H](O)C213` (stereo not given in full), the Potency entry is “inactive”.

In the case of `C1=C2CCCN[C@H]2[C@@H]2C[C@H]1[C@@H]1CCCCN1C2`, the Potency result was “inactive”.

Consider `C[C@H]([C@H](O)CCC(C)(C)O)[C@H]1CC[C@@]2(O)C3=CC(=O)[C@@H]4C[C@@H](O)[C@@H](O)C[C@]4(C)[C@@H]3CC[C@]12C`, for which the Potency result was “inactive”.

Regarding `CC[C@H]1C=CC=CC[C@@H](C)[C@H](O)[C@@](C)(O)C(=O)[C@@H](C)[C@H](O)[C@@H](C)C(=O)[C@@H](C)[C@H](O)[C@@H](C)C=CC(=O)O[C@@H]2[C@@H](C)[C@H](CC1)O[C@]1(CC[C@H](C)[C@H](C[C@@H](C)O)O1)[C@H]2C`, the Potency is 2640 nM (active).

Take `C=C[C@@H]1CN2CCC1C[C@@H]2[C@@H](O)c1ccnc2ccccc12` (stereo not given in full): the Potency result is “inactive”.

Turning to `C[C@@]12OC(=O)[C@]1([C@@H](O)[C@@H]1C=CCCC1)NC(=O)[C@H]2CCCl`, the Potency is 166 nM (active).

Consider `C[C@@H]1O[C@@H](O[C@@H]2C=C3CC[C@@H]4[C@@H](CC[C@]5(C)[C@H](c6ccc(=O)oc6)CC[C@@]45O)[C@@]3(C)CC2)[C@H](O)[C@H](O)[C@H]1O`, for which the Potency is 33.2 nM (active).

For the compound `CSCC[C@@H](NC(=O)[C@@H](Cc1ccccc1)NC(=O)CNC(=O)CNC(=O)[C@@H](N)Cc1ccc(O)cc1)C(=O)O`, the Potency entry is “inactive”.

Turning to `C[C@]12CCC(=O)C(O)=C1CC[C@@H]1[C@H]3CCC(=O)[C@@]3(C)CC[C@@H]12`, the Potency entry is “inactive”.

Take `CC1=C2C[C@@H]3[C@@H](CC=C4C[C@@H](O)CC[C@@]43C)[C@@H]2CC[C@]12O[C@H]1C[C@H](C)CN[C@H]1[C@H]2C`: the Potency entry was “inactive”.

Regarding `CCOC(=O)c1c(C(C#N)=CN)c2ccc(Cl)c(Cl)c2n1C`, the Potency entry was “inactive”.

`CC1=NN=C(c2ccc(N)cc2)c2cc3c(cc2C1)OCO3`: the Potency entry is “inactive”.

In the case of `CCN1C[C@]2(OC(=O)c3ccccc3NC(C)=O)CC[C@H](OC)[C@@]34[C@H]5CC6[C@@H](OC)C[C@](O)(C(C[C@@H]23)[C@@H]14)[C@@]5(O)[C@@H]6OC`, the Potency result is “inactive”.

In the case of `CC[C@@H]1[C@@H](C)O[C@@](O)([C@@H](C)[C@H](O)[C@H](C)[C@H]2OC(=O)C=CC=C[C@@H](C)[C@@H]([C@@H](C)[C@@H](O)[C@H](C)[C@@]3(O)C[C@H](O[C@H]4C[C@H](O)[C@H](O)[C@H](C)O4)[C@H](CC)[C@@H](C)O3)OC(=O)C=CC=C[C@@H]2C)C[C@H]1O[C@H]1C[C@H](O)[C@H](O)[C@H](C)O1`, the Potency was 2960 nM (active).
